Data: PubChem BioAssay AID743419 (Vanderbilt Specialized Chemistry Center, 2014)

Target: Metabotropic glutamate receptor 5 (Homo sapiens) (UniProt P41594)
Assay: off-target activity check on mGlu5 receptor – cell-based, calcium fluorescence, glutamate curve fold shift, selectivity assay for mGlu8/mGlu7 PAM project, profiling panel (AID 743419)
Conditions: mGlu5 cells, Fluo-4 calcium, glutamate CRC shift; glutamate EC50 fold shift; at 10 µM; stronger effect = higher value

Chain of Metabotropic glutamate receptor 5 (Homo sapiens) (P41594 whole entry, looked up): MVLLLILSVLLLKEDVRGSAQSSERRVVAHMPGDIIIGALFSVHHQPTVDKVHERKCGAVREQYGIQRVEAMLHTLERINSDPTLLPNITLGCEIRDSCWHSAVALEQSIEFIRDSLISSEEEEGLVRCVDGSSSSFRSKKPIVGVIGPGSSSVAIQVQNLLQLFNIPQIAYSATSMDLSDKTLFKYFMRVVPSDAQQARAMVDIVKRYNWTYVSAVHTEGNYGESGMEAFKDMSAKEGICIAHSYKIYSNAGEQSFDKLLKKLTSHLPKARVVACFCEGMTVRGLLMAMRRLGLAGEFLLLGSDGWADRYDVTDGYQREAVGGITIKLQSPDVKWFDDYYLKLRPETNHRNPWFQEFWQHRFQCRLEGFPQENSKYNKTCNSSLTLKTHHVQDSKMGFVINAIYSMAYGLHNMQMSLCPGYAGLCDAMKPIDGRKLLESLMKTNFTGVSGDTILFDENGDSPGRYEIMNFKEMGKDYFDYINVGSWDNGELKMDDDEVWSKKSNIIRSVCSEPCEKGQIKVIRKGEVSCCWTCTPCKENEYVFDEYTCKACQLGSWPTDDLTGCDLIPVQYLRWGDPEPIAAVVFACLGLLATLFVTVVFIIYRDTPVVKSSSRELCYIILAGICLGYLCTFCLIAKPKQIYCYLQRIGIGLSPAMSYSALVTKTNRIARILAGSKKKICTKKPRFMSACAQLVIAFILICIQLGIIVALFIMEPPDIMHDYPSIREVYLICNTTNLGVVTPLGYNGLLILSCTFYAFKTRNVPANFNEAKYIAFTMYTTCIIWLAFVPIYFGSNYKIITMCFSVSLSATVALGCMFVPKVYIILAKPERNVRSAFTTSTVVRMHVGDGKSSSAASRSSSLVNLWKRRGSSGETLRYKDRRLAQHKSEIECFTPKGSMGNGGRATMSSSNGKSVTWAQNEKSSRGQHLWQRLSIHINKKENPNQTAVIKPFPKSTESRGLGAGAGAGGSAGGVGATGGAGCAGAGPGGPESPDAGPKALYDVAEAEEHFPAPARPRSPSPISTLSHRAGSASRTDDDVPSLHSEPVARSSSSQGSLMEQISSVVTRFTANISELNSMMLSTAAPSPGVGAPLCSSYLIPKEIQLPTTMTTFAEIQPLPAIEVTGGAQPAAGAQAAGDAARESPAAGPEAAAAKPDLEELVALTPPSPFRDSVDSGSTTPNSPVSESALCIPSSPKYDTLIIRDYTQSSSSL

COC(=O)c1ccc(-n2c(C)cc(C(=O)CSc3ccc(NC(C)=O)cc3)c2C)cc1
fold shift: 1.45
